# In ChEMBL document CHEMBL1961873, “Compounds: GSK PKIS; Assays: Nanosyn kinase panel” (2012):
# Values joined by “and” are separate entries in the source; they are usually repeats but may differ in a detail not shown here. Equal values may be shown once.
# How the values were obtained:
# [1] = tested on: Proto-oncogene tyrosine-protein kinase receptor Ret (Homo sapiens), P07949 [Y791F]; conditions: at 1 µM
# [2] = target: Macrophage-stimulating protein receptor (Homo sapiens) (UniProt Q04912); conditions: at 0.1 µM
# [3] = target: Macrophage-stimulating protein receptor (Homo sapiens) (UniProt Q04912); conditions: at 1 µM
# [4] = target: Proto-oncogene tyrosine-protein kinase ROS (Homo sapiens) (UniProt P08922); conditions: at 0.1 µM
# Chain of Proto-oncogene tyrosine-protein kinase ROS (Homo sapiens) (P08922 whole entry): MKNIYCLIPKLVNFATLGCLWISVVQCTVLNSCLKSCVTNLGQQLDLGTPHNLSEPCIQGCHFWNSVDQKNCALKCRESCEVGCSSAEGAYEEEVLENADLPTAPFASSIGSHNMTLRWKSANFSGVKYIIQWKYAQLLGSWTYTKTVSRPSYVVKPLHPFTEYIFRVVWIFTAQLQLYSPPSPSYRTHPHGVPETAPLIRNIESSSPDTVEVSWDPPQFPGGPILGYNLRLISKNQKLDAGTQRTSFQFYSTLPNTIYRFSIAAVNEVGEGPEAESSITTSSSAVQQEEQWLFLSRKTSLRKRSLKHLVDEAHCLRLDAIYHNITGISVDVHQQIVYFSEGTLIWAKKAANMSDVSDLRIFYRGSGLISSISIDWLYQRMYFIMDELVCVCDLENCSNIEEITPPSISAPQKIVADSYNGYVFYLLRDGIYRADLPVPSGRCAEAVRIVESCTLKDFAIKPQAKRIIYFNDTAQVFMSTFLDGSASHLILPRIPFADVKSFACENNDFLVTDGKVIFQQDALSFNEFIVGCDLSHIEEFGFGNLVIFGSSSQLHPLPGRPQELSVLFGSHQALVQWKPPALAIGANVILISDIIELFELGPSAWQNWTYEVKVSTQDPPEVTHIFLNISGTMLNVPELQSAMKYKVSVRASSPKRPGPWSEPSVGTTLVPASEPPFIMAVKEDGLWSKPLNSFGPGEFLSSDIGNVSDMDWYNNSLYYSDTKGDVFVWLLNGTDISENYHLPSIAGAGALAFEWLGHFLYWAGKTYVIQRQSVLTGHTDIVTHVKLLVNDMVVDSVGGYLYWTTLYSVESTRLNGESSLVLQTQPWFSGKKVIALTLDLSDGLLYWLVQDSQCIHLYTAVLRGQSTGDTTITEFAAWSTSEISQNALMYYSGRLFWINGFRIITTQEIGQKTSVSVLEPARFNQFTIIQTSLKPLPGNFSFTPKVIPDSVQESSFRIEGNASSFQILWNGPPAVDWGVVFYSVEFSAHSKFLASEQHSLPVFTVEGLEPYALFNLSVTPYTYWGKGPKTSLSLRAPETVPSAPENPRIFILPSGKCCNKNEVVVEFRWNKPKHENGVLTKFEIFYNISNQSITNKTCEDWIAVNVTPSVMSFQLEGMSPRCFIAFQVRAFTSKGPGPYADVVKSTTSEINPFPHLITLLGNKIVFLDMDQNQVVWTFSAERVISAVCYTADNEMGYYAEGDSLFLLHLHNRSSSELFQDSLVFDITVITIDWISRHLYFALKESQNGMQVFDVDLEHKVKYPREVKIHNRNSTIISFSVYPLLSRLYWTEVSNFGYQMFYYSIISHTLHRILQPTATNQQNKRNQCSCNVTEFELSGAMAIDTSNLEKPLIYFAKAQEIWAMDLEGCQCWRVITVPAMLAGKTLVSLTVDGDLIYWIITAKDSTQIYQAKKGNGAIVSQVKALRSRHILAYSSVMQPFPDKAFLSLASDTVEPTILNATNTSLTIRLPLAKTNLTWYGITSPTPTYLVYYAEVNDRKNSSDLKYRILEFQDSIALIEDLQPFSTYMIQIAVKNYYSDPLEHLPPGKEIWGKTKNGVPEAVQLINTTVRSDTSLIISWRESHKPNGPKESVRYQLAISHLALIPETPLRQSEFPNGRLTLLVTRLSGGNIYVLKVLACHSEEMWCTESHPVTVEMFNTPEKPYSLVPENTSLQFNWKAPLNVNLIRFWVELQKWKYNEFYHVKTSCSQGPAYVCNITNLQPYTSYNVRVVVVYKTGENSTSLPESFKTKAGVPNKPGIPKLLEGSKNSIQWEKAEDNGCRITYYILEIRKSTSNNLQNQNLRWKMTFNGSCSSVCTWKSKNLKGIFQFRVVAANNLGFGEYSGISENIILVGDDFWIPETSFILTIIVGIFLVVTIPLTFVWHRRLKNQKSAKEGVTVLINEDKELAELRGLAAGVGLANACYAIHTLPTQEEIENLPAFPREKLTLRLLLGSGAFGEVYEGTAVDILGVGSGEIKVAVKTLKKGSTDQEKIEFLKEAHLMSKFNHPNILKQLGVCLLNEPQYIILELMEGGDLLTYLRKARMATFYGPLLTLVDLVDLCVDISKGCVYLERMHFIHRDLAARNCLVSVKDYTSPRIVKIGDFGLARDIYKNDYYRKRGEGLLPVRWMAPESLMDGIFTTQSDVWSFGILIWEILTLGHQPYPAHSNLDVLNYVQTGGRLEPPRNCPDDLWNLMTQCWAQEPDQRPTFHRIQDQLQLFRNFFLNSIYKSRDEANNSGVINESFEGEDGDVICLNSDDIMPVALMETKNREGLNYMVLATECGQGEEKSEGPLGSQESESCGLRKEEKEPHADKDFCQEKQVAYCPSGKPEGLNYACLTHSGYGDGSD
# [5] = target: Proto-oncogene tyrosine-protein kinase ROS (Homo sapiens) (UniProt P08922); conditions: at 1 µM
# [6] = target: Proto-oncogene tyrosine-protein kinase Src (Homo sapiens) (UniProt P12931); conditions: at 0.1 µM
# [7] = target: Proto-oncogene tyrosine-protein kinase Src (Homo sapiens) (UniProt P12931); conditions: at 1 µM
# [8] = target: Tyrosine-protein kinase Srms (Homo sapiens) (UniProt Q9H3Y6); conditions: at 0.1 µM
# Chain of Tyrosine-protein kinase Srms (Homo sapiens) (Q9H3Y6 whole entry): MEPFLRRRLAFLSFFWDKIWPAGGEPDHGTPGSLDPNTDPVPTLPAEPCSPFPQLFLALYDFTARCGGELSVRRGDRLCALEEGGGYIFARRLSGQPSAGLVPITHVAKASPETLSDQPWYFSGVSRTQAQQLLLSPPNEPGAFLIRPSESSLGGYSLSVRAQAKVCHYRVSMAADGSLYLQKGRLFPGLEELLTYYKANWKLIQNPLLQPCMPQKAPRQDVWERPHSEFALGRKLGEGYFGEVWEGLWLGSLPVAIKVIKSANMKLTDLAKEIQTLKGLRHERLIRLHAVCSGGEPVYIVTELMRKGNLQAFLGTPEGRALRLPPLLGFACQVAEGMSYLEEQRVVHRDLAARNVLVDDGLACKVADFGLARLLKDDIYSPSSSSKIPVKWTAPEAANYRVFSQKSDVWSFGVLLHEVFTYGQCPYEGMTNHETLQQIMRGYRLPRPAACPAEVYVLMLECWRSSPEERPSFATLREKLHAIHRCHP
# [9] = target: Tyrosine-protein kinase Srms (Homo sapiens) (UniProt Q9H3Y6); conditions: at 1 µM
# [10] = target: Tyrosine-protein kinase SYK (Homo sapiens) (UniProt P43405); conditions: at 0.1 µM
# [11] = target: Tyrosine-protein kinase SYK (Homo sapiens) (UniProt P43405); conditions: at 1 µM
# [12] = target: T1, Tyrosine-protein kinase Tec (Homo sapiens) (UniProt P42680); conditions: at 0.1 µM
# T1 sequence (whole entry): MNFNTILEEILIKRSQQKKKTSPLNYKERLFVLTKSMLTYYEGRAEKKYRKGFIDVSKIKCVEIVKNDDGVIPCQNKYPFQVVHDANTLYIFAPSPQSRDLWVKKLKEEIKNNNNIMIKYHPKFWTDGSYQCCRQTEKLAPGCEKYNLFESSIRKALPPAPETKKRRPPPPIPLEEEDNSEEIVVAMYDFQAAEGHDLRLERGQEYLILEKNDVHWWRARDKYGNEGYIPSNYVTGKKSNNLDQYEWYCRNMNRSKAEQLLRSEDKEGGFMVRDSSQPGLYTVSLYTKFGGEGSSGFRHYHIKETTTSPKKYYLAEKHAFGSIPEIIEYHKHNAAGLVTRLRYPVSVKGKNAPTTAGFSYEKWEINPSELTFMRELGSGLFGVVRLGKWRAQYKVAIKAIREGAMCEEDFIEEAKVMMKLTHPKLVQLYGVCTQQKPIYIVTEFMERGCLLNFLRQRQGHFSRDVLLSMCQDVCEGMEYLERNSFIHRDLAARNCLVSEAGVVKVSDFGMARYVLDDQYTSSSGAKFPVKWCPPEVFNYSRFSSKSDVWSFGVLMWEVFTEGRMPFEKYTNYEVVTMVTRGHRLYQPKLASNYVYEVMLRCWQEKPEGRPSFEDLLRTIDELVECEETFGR
# [13] = target: T1, Tyrosine-protein kinase Tec (Homo sapiens); conditions: at 1 µM
# [14] = target: Angiopoietin-1 receptor (Homo sapiens) (UniProt Q02763); conditions: at 0.1 µM
# [15] = target: Angiopoietin-1 receptor (Homo sapiens) (UniProt Q02763); conditions: at 1 µM
# [16] = target: T2, Non-receptor tyrosine-protein kinase TNK1 (Homo sapiens) (UniProt Q13470); conditions: at 0.1 µM
# T2 sequence (whole entry): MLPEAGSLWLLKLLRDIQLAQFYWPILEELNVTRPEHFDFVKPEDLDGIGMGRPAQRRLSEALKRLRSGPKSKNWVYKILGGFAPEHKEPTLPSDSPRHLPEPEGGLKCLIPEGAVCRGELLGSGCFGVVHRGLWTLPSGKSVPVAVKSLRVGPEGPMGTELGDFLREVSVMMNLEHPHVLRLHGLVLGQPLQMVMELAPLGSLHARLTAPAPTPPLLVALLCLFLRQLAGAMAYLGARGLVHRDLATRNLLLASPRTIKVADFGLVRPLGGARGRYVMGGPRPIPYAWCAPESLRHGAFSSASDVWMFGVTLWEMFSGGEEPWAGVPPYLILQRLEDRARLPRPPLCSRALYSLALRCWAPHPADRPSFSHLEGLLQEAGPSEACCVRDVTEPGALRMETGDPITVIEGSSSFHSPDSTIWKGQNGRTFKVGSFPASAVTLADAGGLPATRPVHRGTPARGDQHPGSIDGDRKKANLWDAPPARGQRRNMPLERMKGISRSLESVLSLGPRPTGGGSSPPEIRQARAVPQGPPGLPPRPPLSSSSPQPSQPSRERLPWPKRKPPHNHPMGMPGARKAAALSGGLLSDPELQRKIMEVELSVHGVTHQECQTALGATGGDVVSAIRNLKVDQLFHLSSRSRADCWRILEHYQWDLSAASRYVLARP
# [17] = target: T2, Non-receptor tyrosine-protein kinase TNK1 (Homo sapiens); conditions: at 1 µM
# [18] = target: Activated CDC42 kinase 1 (Homo sapiens) (UniProt Q07912); conditions: at 0.1 µM
# [19] = target: Activated CDC42 kinase 1 (Homo sapiens) (UniProt Q07912); conditions: at 1 µM
# [20] = target: High affinity nerve growth factor receptor (Homo sapiens) (UniProt P04629); conditions: at 0.1 µM;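 also: each value is a mean of replicate percent inhibition readings against TRKA kinase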
# Chain of High affinity nerve growth factor receptor (Homo sapiens) (P04629 33-796 limits assumed): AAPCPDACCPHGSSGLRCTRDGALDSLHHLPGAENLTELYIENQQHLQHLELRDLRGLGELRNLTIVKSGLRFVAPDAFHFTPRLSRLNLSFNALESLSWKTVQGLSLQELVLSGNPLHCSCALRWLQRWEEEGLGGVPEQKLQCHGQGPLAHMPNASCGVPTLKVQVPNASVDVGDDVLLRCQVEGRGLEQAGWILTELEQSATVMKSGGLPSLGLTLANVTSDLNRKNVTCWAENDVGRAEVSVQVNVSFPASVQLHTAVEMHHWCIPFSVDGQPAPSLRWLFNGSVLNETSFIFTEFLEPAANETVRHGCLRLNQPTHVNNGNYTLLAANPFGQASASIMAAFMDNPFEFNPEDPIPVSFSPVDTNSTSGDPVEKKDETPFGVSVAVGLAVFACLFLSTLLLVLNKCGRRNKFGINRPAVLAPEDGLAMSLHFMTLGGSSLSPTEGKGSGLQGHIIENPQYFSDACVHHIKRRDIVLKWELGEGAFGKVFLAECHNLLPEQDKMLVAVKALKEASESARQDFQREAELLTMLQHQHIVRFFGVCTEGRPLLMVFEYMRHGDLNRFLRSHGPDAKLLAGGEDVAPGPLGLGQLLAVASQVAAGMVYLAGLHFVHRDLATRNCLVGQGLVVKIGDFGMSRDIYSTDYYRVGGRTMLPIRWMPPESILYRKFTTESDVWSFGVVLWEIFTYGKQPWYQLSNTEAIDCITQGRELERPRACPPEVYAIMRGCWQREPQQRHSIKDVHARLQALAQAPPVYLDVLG
# Chain of Proto-oncogene tyrosine-protein kinase receptor Ret (Homo sapiens), P07949 [Y791F] (P07949 whole entry Y791F): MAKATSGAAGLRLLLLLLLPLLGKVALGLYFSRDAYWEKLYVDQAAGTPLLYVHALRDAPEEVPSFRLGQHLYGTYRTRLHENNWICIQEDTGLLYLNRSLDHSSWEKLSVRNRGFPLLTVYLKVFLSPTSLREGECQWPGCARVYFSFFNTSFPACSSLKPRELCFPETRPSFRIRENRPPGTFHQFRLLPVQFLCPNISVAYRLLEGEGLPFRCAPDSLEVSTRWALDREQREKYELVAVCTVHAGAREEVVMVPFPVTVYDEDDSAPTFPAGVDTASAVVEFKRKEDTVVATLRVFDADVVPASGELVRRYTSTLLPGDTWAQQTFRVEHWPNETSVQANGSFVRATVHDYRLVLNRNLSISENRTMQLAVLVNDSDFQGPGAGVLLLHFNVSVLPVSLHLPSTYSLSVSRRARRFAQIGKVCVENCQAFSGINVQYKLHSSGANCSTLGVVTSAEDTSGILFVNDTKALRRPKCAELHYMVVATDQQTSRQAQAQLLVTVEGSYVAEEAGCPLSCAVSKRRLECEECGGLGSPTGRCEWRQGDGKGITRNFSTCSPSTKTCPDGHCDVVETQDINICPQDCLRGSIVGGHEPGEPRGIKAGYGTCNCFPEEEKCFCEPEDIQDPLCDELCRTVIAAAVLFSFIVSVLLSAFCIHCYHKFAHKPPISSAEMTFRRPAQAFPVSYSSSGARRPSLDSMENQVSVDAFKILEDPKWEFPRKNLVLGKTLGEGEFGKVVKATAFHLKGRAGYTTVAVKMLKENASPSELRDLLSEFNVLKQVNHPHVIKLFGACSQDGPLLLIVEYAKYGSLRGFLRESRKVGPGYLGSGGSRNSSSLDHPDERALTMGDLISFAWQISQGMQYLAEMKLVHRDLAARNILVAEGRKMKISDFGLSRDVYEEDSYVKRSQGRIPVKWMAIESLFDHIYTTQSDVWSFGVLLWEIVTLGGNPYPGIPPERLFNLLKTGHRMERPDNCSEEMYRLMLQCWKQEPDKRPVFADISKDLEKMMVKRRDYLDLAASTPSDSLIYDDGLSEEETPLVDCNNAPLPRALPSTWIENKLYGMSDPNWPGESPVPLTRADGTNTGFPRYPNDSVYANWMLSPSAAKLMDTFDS
Compound,inhibition [1],inhibition [2],inhibition [3],inhibition [4],inhibition [5],inhibition [6],inhibition [7],inhibition [8],inhibition [9],inhibition [10],inhibition [11],inhibition [12],inhibition [13],inhibition [14],inhibition [15],inhibition [16],inhibition [17],inhibition [18],inhibition [19],inhibition [20]
OCCCNc1nccc(-c2c(-c3ccc(F)cc3)nn3cc(C(F)(F)F)ccc23)n1,6.1%,0.58%,1.65%,4.09%,6.03%,5.06%,8.49%,-0.48%,-0.71%,5.03%,0.36%,3.37%,5.41%,2.38%,5.06%,0.14%,3.92%,0.22%,1.57%,3.24%
CCOc1ccc2c(-c3ccnc(Nc4cc(OC)cc(C(F)(F)F)c4)n3)cnn2n1,5.26%,8%,7.47%,4.18%,20.7%,-3.54%,16.3%,2.39%,4.4%,-3.45%,-0.62%,2.25%,7.24%,7.37%,13.5%,2.46%,12.4%,0.16%,1.19%,0.62%
Nc1nccc(-c2c(-c3ccc(F)cc3)ncn2C2CCNCC2)n1,18.1% and 7.68%,7.21%,-1.75% and 1.85%,1.07% and 4.79%,8.31% and 7.82%,-4.6% and -5.2%,0.47% and 5.61%,-1% and 0.6%,1.09% and -0.34%,0.33% and 1.19%,-2.74% and 1.45%,-2.4% and 0.94%,-2.93% and 2.08%,-0.35% and 2.75%,1.51% and 1.25%,-6.18% and -1.13%,-2.86% and -0.41%,-1.87% and 0.84%,-2.1% and 1.2%,-1.68% and 4.53%
COC(=O)Nc1nc2cc(Oc3ccc(NC(=O)Nc4ccccc4)cc3)ccc2[nH]1,25.8%,7.21%,8.17%,2.15%,2.86%,5.93%,7.76%,0.48%,-1.09%,-5.19%,0.09%,1.83%,1.84%,5.37%,9.24%,2.64%,4.12%,0.69%,1.18%,2.62%
CS(=O)(=O)CCNCc1ccoc1-c1ccc2ncnc(Nc3ccc(OCc4ccccc4)cc3)c2c1,9.63%,1.78%,-1.8%,0.39%,2%,3.56%,4.6%,-1.68%,-0.79%,-2.93%,0.23%,0.03%,3.04%,1.86%,4.86%,1.08%,5.74%,0.06%,0.6%,1.31%
Fc1ccc(Nc2nccc(-c3c(-c4ccc(C(F)(F)F)cc4)nn4ncccc34)n2)cc1F,4.13%,-2.05%,4.5%,6.56%,8.15%,-0.44%,6.45%,0.3%,-1.61%,-5.43%,-0.68%,4.32%,6.72%,1.72%,1.95%,3.85%,-0.46%,1.2%,0.83%,2.39%
O=C(O[C@H]1CN[C@H](C#Cc2cc3ncnc(Nc4ccc5c(ccn5Cc5cc(F)ccc5F)c4)c3s2)C1)N1CCOCC1,19.6%,-0.04%,7.89%,5.19%,6.27%,0.52%,8.86%,-2.61%,-3.38%,-0.55%,0.11%,4.74%,7.34%,3.18%,10.8%,2.48%,1.5%,0.66%,0.98%,1.93%
FC(F)(F)CNc1nccc(-c2cnn3ncccc23)n1,2.92%,1.76%,-1.8%,-0.19%,2.27%,3.96%,3.98%,-5.51%,-3.04%,-0.18%,-3.33%,0.22%,2.62%,1.95%,3.61%,0.51%,4.99%,0.71%,-0.17%,-0.41%
NS(=O)(=O)c1ccc(N/N=C2\C(=O)Nc3cccc(CCc4ccncc4)c32)cc1,29.1%,-0.73%,5.76%,3%,9.09%,3.83%,9.5%,1.9%,1.2%,0.03%,-2.6%,-0.23%,4.92%,0.8%,3.33%,12.8%,14.7%,0.97%,1.34%,6.26%
CN1CCC(C(=O)Nc2n[nH]c3nc(-c4ccc(O)cc4)c(Br)cc23)CC1,20.8% and 5.43%,-1.02% and 7.11%,6.18% and 11.8%,5.2% and 4.89%,10.4% and 1.96%,6.76% and 6.26%,9.87% and 8.29%,-2.12% and 1.04%,-1.75% and -1%,-0.18% and 0.92%,-0.04% and 0.42%,-1.21% and 2.96%,1.24% and 2.96%,3.01% and 5.98%,7.84% and 7.69%,3.57% and 0.52%,6.51% and 6.06%,0.92% and 0.24%,1.76% and 1.56%,1.13% and 2.68%
CCS(=O)(=O)c1ccc(OC)c(Nc2ncc(-c3cccc(C(C)=O)c3)o2)c1,39.2%,-2.76%,3.79%,3.34%,16.5%,16.3%,70.7%,0.94%,17.7%,-5.14%,-2.16%,6.22%,26.6%,2.09%,9.26%,15.3%,66.9%,1.65%,6.5%,4.29%
CCn1c(-c2nonc2N)nc2cncc(C(=O)NCCNC)c21,12.2%,1.51%,1.07%,3.34%,14%,8.77%,6.62%,-2.48%,-2.36%,-1.48%,-6.01%,2.57%,4.27%,5.54%,7.24%,-0.07%,8.48%,2.67%,2.15%,1.96%
CC(C)c1ccc(-c2cc(-c3c[nH]nc3-c3ccccn3)ccn2)cc1,4.31%,-5.99%,3.62%,2.06%,1.81%,1.53%,0.23%,0.28%,-0.57%,2.53%,1.09%,2.3%,2.11%,4.71%,6.64%,0.85%,-0.32%,0.23%,0.19%,0.99%
